# Test results: the supplement of paper PMC4466140
# Target: ScBbc1
# Assay: SPOT peptide array binding signal intensity (averaged, normalized) (arbitrary units (background-subtracted, floor 0; scale differs between SH3 domains)); higher = stronger binding of the SH3 domain to the peptide
# How it was run: (§1)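 To measure binding, SH3 domains from four yeast species were fused to GST, expressed in E. coli BL21(DE3) and purified on glutathione Sepharose. Each domain was incubated at 10 μg/ml overnight at 4°C on cellulose membranes with synthetic 15-mer peptides whose cysteines were replaced by serines. Anti-GST antibody, an HRP anti-mouse secondary and luminol were used for detection, and images were quantified with Genespotter. Reported binding signal is normalized, background-subtracted spot intensity averaged over replicates, in arbitrary units that differ between domains.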
row,Binder,SPOT peptide array binding signal intensity
1,IAPIPMPKPNPTHIS,≤ 0

# Target: ScBem1-D1
# Assay: as above
# How it was run: as §1
row,Binder,SPOT peptide array binding signal intensity
1,IAPIPMPKPNPTHIS,≤ 0

# Target: ScBzz1-D1
# Assay: as above
# How it was run: as §1
row,Binder,SPOT peptide array binding signal intensity
1,IAPIPMPKPNPTHIS,≤ 0

# Target: ScBzz1-D2
# Assay: as above
# How it was run: as §1
row,Binder,SPOT peptide array binding signal intensity
1,IAPIPMPKPNPTHIS,≤ 0

# Target: ScCyk3
# Assay: as above
# How it was run: as §1
row,Binder,SPOT peptide array binding signal intensity
1,IAPIPMPKPNPTHIS,≤ 0

# Target: ScFus1
# Assay: as above
# How it was run: as §1
row,Binder,SPOT peptide array binding signal intensity
1,IAPIPMPKPNPTHIS,56

# Target: ScHof1
# Assay: as above
# How it was run: as §1
row,Binder,SPOT peptide array binding signal intensity
1,IAPIPMPKPNPTHIS,≤ 0

# Target: ScHse1
# Assay: as above
# How it was run: as §1
row,Binder,SPOT peptide array binding signal intensity
1,IAPIPMPKPNPTHIS,≤ 0

# Target: ScLsb1
# Assay: as above
# How it was run: as §1
row,Binder,SPOT peptide array binding signal intensity
1,IAPIPMPKPNPTHIS,≤ 0

# Target: ScLsb2
# Assay: as above
# How it was run: as §1
row,Binder,SPOT peptide array binding signal intensity
1,IAPIPMPKPNPTHIS,≤ 0

# Target: ScLsb3
# Assay: as above
# How it was run: as §1
row,Binder,SPOT peptide array binding signal intensity
1,IAPIPMPKPNPTHIS,≤ 0

# Target: ScLsb4
# Assay: as above
# How it was run: as §1
row,Binder,SPOT peptide array binding signal intensity
1,IAPIPMPKPNPTHIS,≤ 0

# Target: ScMyo3
# Assay: as above
# How it was run: as §1
row,Binder,SPOT peptide array binding signal intensity
1,IAPIPMPKPNPTHIS,≤ 0

# Target: ScMyo5
# Assay: as above
# How it was run: as §1
row,Binder,SPOT peptide array binding signal intensity
1,IAPIPMPKPNPTHIS,≤ 0

# Target: ScNbp2
# Assay: as above
# How it was run: as §1
row,Binder,SPOT peptide array binding signal intensity
1,IAPIPMPKPNPTHIS,158

# Target: ScPex13
# Assay: as above
# How it was run: as §1
row,Binder,SPOT peptide array binding signal intensity
1,IAPIPMPKPNPTHIS,22.2

# Target: ScRvs167
# Assay: as above
# How it was run: as §1
row,Binder,SPOT peptide array binding signal intensity
1,IAPIPMPKPNPTHIS,0.333

# Target: ScSho1
# Assay: as above
# How it was run: as §1
row,Binder,SPOT peptide array binding signal intensity
1,IAPIPMPKPNPTHIS,158

# Target: ScSla1-D1-D2
# Assay: as above
# How it was run: as §1
row,Binder,SPOT peptide array binding signal intensity
1,IAPIPMPKPNPTHIS,0.5

# Target: ScSla1-D3
# Assay: as above
# How it was run: as §1
row,Binder,SPOT peptide array binding signal intensity
1,IAPIPMPKPNPTHIS,81.5

# Target: SpAbp1-D1
# Assay: as above
# How it was run: as §1
row,Binder,SPOT peptide array binding signal intensity
1,IAPIPMPKPNPTHIS,8.5

# Target: SpBbc1
# Assay: as above
# How it was run: as §1
row,Binder,SPOT peptide array binding signal intensity
1,IAPIPMPKPNPTHIS,≤ 0

# Target: SpBzz1-D1
# Assay: as above
# How it was run: as §1
row,Binder,SPOT peptide array binding signal intensity
1,IAPIPMPKPNPTHIS,37.5

# Target: SpBzz1-D2
# Assay: as above
# How it was run: as §1
row,Binder,SPOT peptide array binding signal intensity
1,IAPIPMPKPNPTHIS,0.5

# Target: SpCyk3
# Assay: as above
# How it was run: as §1
row,Binder,SPOT peptide array binding signal intensity
1,IAPIPMPKPNPTHIS,≤ 0

# Target: SpHof1
# Assay: as above
# How it was run: as §1
row,Binder,SPOT peptide array binding signal intensity
1,IAPIPMPKPNPTHIS,≤ 0

# Target: SpHof1-2
# Assay: as above
# How it was run: as §1
row,Binder,SPOT peptide array binding signal intensity
1,IAPIPMPKPNPTHIS,7

# Target: SpHof1-3
# Assay: as above
# How it was run: as §1
row,Binder,SPOT peptide array binding signal intensity
1,IAPIPMPKPNPTHIS,≤ 0

# Target: SpHse1
# Assay: as above
# How it was run: as §1
row,Binder,SPOT peptide array binding signal intensity
1,IAPIPMPKPNPTHIS,217

# Target: SpLsb1
# Assay: as above
# How it was run: as §1
row,Binder,SPOT peptide array binding signal intensity
1,IAPIPMPKPNPTHIS,≤ 0

# Target: SpLsb4
# Assay: as above
# How it was run: as §1
row,Binder,SPOT peptide array binding signal intensity
1,IAPIPMPKPNPTHIS,92.5

# Target: SpMyo1
# Assay: as above
# How it was run: as §1
row,Binder,SPOT peptide array binding signal intensity
1,IAPIPMPKPNPTHIS,0.5

# Target: SpNbp2
# Assay: as above
# How it was run: as §1
row,Binder,SPOT peptide array binding signal intensity
1,IAPIPMPKPNPTHIS,29

# Target: SpPex13
# Assay: as above
# How it was run: as §1
row,Binder,SPOT peptide array binding signal intensity
1,IAPIPMPKPNPTHIS,2

# Target: SpRvs167
# Assay: as above
# How it was run: as §1
row,Binder,SPOT peptide array binding signal intensity
1,IAPIPMPKPNPTHIS,≤ 0

# Target: SpSla1-D1-D2
# Assay: as above
# How it was run: as §1
row,Binder,SPOT peptide array binding signal intensity
1,IAPIPMPKPNPTHIS,≤ 0

# Target: SpSla1-D3
# Assay: as above
# How it was run: as §1
row,Binder,SPOT peptide array binding signal intensity
1,IAPIPMPKPNPTHIS,32
